# Screen size: about 400,000 compounds; about 5,500 (1.4%) were called active. Inconclusive results (about 9%) are left out. For the sample, actives were picked, then their nearest neighbours and some compounds at random. Unmarked numbers belong to inactive results. Calls follow the shape of the dose curve; as a rule, active = well fitted cell-killing curve with a large enough effect; inconclusive = small, poorly fitted or top-dose-only effect, or effect the other way; inactive = flat fitted curve, though single readings scatter.
# Assay: qHTS assay for MDR1-selective chemotherapeutics: Primary screen using the parental adenocarcinoma cell KB-3-1; also: nearly all actives have a fitted effect of over 60% in size
# Settings: KB-3-1 viability, CellTiter-Glo ATP luminescence, 72 h; series mostly up to 46.1 µM; activity change, negative = cytotoxic: at the top concentration
# Outline: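 Screening of KB-3-1 cells (DMEM, 10% FBS, phenol-red free) ran from lowest to highest compound concentration; after 72 h at 37 °C viability was read luminescently and curves fitted.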
# % is scaled to controls: 0 for no effect and ±100 for the full control effect; potency is read from the fitted curve at half-maximal effect.
Structure (SMILES),"activity change, negative = cytotoxic",Potency
Cc1ccccc1-c1cc(C(=O)NCC2CC2)n(CC2CC(c3cccnc3)=NO2)n1 (stereo not given),-0.87%,–
Cc1ccc(Cl)cc1NC(=O)CSc1nccn1C,-6.62%,–
C/C(=N/NC(=O)CC(=O)N/N=C(\C)c1ccc([N+](=O)[O-])cc1)c1ccc([N+](=O)[O-])cc1,-50.6%,–
CCOC(=O)N1CCN(S(=O)(=O)c2ccc(C(=O)Nc3ccc(F)cc3F)cc2)CC1,–,4.61 µM (active)
COc1ccccc1N1CCN(C(=O)c2ccc(NC3=NC4CS(=O)(=O)CC4S3)cc2)CC1 (stereo not given),0%,–
COc1ccc2sc(-c3ccc(S(C)(=O)=O)cc3)c(-c3ccc(C(N)=O)cc3)c2c1,-8.32%,–
CC(=O)c1sc(N2C(=O)c3oc4ccccc4c(=O)c3C2c2ccc(C)cc2)nc1C (stereo not given),-14.2%,–
COc1ccccc1C(c1nnnn1C(C)(C)C)N1CCN(Cc2ccccc2)CC1 (stereo not given),-8.17%,–
CSc1nn(Cc2cccc(C)c2)c(N)c1S(=O)(=O)c1ccccc1,-14.3%,–
COc1ccc2cc(CNc3ccc(OC)c(OC)c3)c(=O)n(CC(=O)Nc3ccccc3F)c2c1,7.88%,–
CC1CCN(C(=O)c2ccc(S(=O)(=O)Cc3cc(F)ccc3F)c([N+](=O)[O-])c2)CC1,–,23.1 µM (active)
CC(C)c1cc(C(=O)O)n[nH]1,19.1%,–
COc1ccccc1-c1cc(NC(C)=O)c2ncc(-c3ccc(F)cc3)n2c1,0%,–
CCn1cc2nc(SCc3cccc(F)c3)n(CCc3ccccc3)c(=O)c2n1,-0.543%,–
CC(C)C(=O)Nc1cccc(NC(=S)NC(=O)C(c2ccccc2)c2ccccc2)c1,–,20.6 µM (active)
COC(=O)c1cc(NC(=O)CCS(=O)(=O)c2cc(Br)cc3c2N(C(=O)C2CC2)CC3)cc(C(=O)OC)c1,4.7%,–
O=C(Nc1ccc(-c2nc3ccccc3[nH]2)cc1)c1ccncc1,-9.06%,–
COc1ccc(-c2nn(CC(=O)Nc3ccccc3F)c3c2cnc2ccc(F)cc23)cc1,-5.21%,–
O=C(NC1CCN(C(=S)Nc2ccc(Cl)cc2)CC1)C1CCCCC1,–,inactive
CC(=NNC(=O)c1ccc2nc[nH]c2c1)c1ccc(Br)cc1,-11.4%,–
Brc1ccccc1/C=N/Nc1nc2ccccc2o1,-9.64%,–
COc1ccc(Cl)cc1NC(=O)CSc1nc2ccccc2c2nc(-c3ccccc3)nn12,3.72%,–

Structure (SMILES),"activity change, negative = cytotoxic",Potency
Brc1cccc[n+]1Cc1cccc(C[n+]2ccccc2Br)c1,-4.59%,–
Cc1cn(C)c(CC(=O)NCc2ccccc2)c1C(=O)O,0.565%,–
CCOC(=O)Cc1ccc(NC(=O)Nc2c[nH]c(=O)[nH]c2=O)cc1,8.46%,–
Cn1c2ccccc2c(=O)c2c(=O)n(Cc3ccco3)c(COc3ccccc3)nc21,–,7.31 µM (active)
Cc1cccc(NC(=O)CSc2ncc(-c3ccccc3)[nH]2)c1C,4.52%,–
Cc1cc(C(=O)Nc2cccc(C(F)(F)F)c2)c2c(C)nn(-c3cccc(F)c3)c2n1,–,18.4 µM (active)
COc1ccc2c(c1)c(N1CCCC1=O)c(C(=O)Nc1ccc(OC)c(Cl)c1)n2C,-21.1%,–
COc1ccc(/C=C(\C#N)c2c[nH]c3ccccc23)cc1,–,1.64 µM (active)
Cn1nc(-c2ccccc2)c(-c2nc(-c3ccc(Cl)cc3)no2)c1Cl,3.44%,–
O=C(NCCC1=CCCCC1)c1ccc2c(c1)N(Cc1ccccc1F)C(=O)c1ccccc1S2(=O)=O,4.55%,–
CCN(CC)CCCNC(=O)c1cc2c(=O)[nH]c3ccc(C)cc3c2s1,-17.6%,–
C=CCNC(=O)c1ccc2nc(-c3ccco3)c(-c3ccco3)nc2c1,2.54%,–
Cc1ccc2c(c1)c1c(c(=O)n(-c3ccccc3)c(=O)n1CC(=O)c1ccc(Cl)cc1)n2C,5.37%,–
CCCOc1ccc(C(=O)C(CCC(CNCC)C(=O)c2ccc(OCCC)cc2)CNCC)cc1 (stereo not given),–,5.17 µM (active)
COc1ccc(S(=O)(=O)c2cn(C)c3cc(N4CCCCC4)c(F)cc3c2=O)cc1,5.2%,–
COc1ccc(C2CC(=O)Nc3c2c(=O)nc2c(C)cccn32)cc1OC (stereo not given),-2.5%,–
CC(=O)Cn1cnc2c(cnn2-c2ccccc2)c1=O,11.5%,–
CC(OC(=O)/C=C/c1ccccc1)C(=O)NC1CCCCC1C (stereo not given),1.76%,–
CC(=O)c1ccc(NC(=O)C2CCN(S(=O)(=O)c3c(C)noc3/C=C/c3ccc(C)cc3)CC2)cc1,4%,–
Cc1cccc(NC(=O)CCn2c(=O)oc3ccccc32)c1,-9.78%,–
CC1CC(C)CN(C(=O)CSc2ccsc2[N+](=O)[O-])C1 (stereo not given),0.397%,–
Cn1c(=O)c2c(SCC(=O)N3CCc4ccccc43)nc(-c3ccc(Cl)cc3)nc2n(C)c1=O,-2.78%,–

Structure (SMILES),"activity change, negative = cytotoxic",Potency
CCCC(=O)Nc1cccc(NC(=S)NC(=O)C(C)Oc2ccc(Cl)cc2Cl)c1 (stereo not given),2.78%,–
COc1ccc(-c2nnc(SCC(=O)Nc3ccccc3C)o2)cc1OC,-8.33%,–
Cn1c(=O)c2c(ncn2CCc2ccccc2)n(C)c1=O,0.55%,–
Cn1c(-c2ccccc2)c[n+]2c1CCCCC2,-0.0167%,–
Cc1ccc2c(c1)C1CN(C)CCC1N2S(=O)(=O)c1ccc(Oc2ccc([N+](=O)[O-])cc2)cc1 (stereo not given),–,18.4 µM (active)
COc1ccc(CCNc2ncnc3onc(-c4ccc(Cl)cc4)c23)c(OC)c1,-5.86%,–
O=[N+]([O-])c1ccc(C=Nc2ccc(Cl)cc2Cl)s1,–,16.4 µM (active)
Cc1cc(C)n2ncc(C(=O)N3CCCC3)c2n1,5.58%,–
COc1cccc(-c2cnc3c(NC(C)=O)cc(-c4cccc(NC(C)=O)c4)cn23)c1,0%,–
Cc1c(/C=N\NC(=O)c2cc3ccccc3o2)c2ccccc2n1C,–,8.2 µM (active)
Fc1ccc(C(Nc2ccc(Cl)c(C(F)(F)F)c2)c2nnc(-c3ccccc3)o2)cc1 (stereo not given),-5.25%,–
COc1ccc(Nc2cc(=O)oc3ccccc23)cc1,–,4.11 µM (active)
COc1ccc(C)cc1NC(=O)CCS(=O)(=O)c1cccc2nonc12,6.36%,–
CCCN(C(=O)Cn1ncc2c([nH]c3ccc(C)cc32)c1=O)c1ccccc1C,0.221%,–
COc1cc(OC)c2c(-c3cccc(-c4cccc(N)c4)c3)cc(=O)oc2c1,–,4.11 µM (active)
CC(C)C1C(=O)N(Cc2cn(CCC3OCCO3)nn2)CCS(=O)(=O)N1Cc1ccc(-c2ccccc2C(F)(F)F)cc1 (stereo not given),-0.628%,–
Fc1ccccc1Oc1ncnc2c1oc1ccccc12,5.25%,–
O=C(Cn1cnc2c(cnn2-c2ccc(F)cc2)c1=O)NCCc1ccccc1,4.89%,–
COc1ccccc1N1CCN(C(=O)c2cc(=O)c3cc(C)cc(C)c3o2)CC1,–,0.206 µM (active)
CCOC(=O)C1CCN(C(c2ccc(F)cc2)c2sc3nc(-c4ccco4)nn3c2O)CC1 (stereo not given),1.03%,–
Cc1cccc(NC(=O)N2CCN(C)c3ncccc32)c1C,0.477%,–
